The list is not random: actives were taken first. Their share in the collection is about 2.2%.
TLR4 MyD88 comp: inhibitors of human TLR4-MyD88 binding | 200,000 compounds, 0.18% hits | inhibition, % at 8.4 µM | HeLa CL3-4 TLR4/MyD88 BLA complementation, FRET ratio; in the data active means inhibition above about 25%;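 further: 0% = vehicle and 100% = reference inhibitor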
TMEM16A inh: inhibitors of mouse TMEM16A calcium-activated chloride channel; HEK293 TMEM16A/YFP iodide influx fluorescence, ionomycin; normalized B-score (activity score, 25-100; higher = stronger inhibition) at 10 µM; 310,000 compounds, 1.2% hits;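 active means ratio plate-corrected score three or more library SD toward inhibition, starting fluorescence score within five deviations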;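 further: score derived from kinetic fluorescence span divided by baseline fluorescence per well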
GRK2 aptamer HTS: inhibitors of human GRK2 displacing RNA aptamer; P25098; bead flow cytometry, FAM-aptamer displacement from GRK2; inhibition of aptamer binding, % at 10 µM; 330,000 compounds, 0.59% hits; AID 488847;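 active means inhibition of aptamer binding above 40%, roughly 3 SD of noise, on plates passing a quality check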;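 further: median bead fluorescence of bound FAM aptamer so fluorescent compounds give negative values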
NOD2 RIPK2 PPI: NOD2-RIPK2 protein interaction inhibition. CHO BLA complementation NOD2-RIPK2, CCF4 ratio. 360,000 compounds, 0.38% hits. O43353. inhibition, % at 4.98 µM. AID 624267; in the data active means inhibition above about 21%;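 further: 0% = vehicle only and 100% = reference blocker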
TLR9-MyD88 inh: blocks human TLR9 binding to MyD88; Q9NR96+Q99836; CHO BLA complementation TLR9-MyD88, CCF4 FRET ratio; inhibition, % at 4.98 µM; 340,000 compounds, 0.21% hits; AID 504734;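 active means inhibition above the mean over all tested compounds plus 3 SD, cut at about 21% in these data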;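 further: 0% = DMSO only wells and 100% = clavulanate BLA inhibitor control wells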
TMEM16A act: mouse TMEM16A channel activation, primary screen. B-score at 10 µM. HEK293 TMEM16A/YFP-H148Q/I152L, iodide quench fluorescence; stronger effect = lower value. 340,000 compounds, 0.3% hits. Q8BHY3;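 active means fluorescence-ratio B-score plate-corrected deviation score at least 3 library SD below zero, with starting fluorescence score within 5 deviations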;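 further: channel opened by trigger with iodide after compound preincubation; score built on the fluorescence ratio of max minus min over baseline; more negative score means more quench and so TMEM16A activation or potentiation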
GRK2 CP1: human GRK2 inhibition confirmation, cherry pick 1. shares compounds with GRK2 aptamer HTS. bead-bound GRK2, FAM-aptamer displacement, flow cytometry. aptamer displacement, % at 10 µM. 2,000 compounds, 4% hits;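 active means aptamer displacement above 40%, near three times the noise of non-fluorescent compounds, on plates passing quality checks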;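 further: negative values mostly reflect intrinsic compound fluorescence rather than true enhancement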
Aptamer quench SP: quenches fluorescent RNA aptamer, GRK2 hit artifact; shares compounds with GRK2 aptamer HTS; Carboxyfluorescein RNA aptamer on beads, flow cytometry quenching; stronger effect = lower value; fluorescence response (% of DMSO), % at 10 µM; 2,000 tested, under 10 active; AID 504580;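 active means compounds that quench the bead-bound fluorescent RNA probe, cutting fluorescence to under half of the solvent control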;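 further: counterscreen run without GRK2 so only probe quenching by compound is measured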
GRK2 confirm 2: human GRK2 inhibition confirmation, cherry pick 2; shares compounds with GRK2 aptamer HTS; bead-bound GRK2, FAM-aptamer displacement, flow cytometry; inhibition of aptamer binding, % at 10 µM; 360 tested, under 10 active; AID 504782;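 active means inhibition of aptamer binding above 40%, about triple the noise seen with nonglowing compounds, on plates passing quality control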;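 further: negative values mostly come from compounds that fluoresce themselves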
FAM quench CP2: counter-screen for GRK2 binding hits: quenchers of fluorescent RNA aptamer; shares compounds with GRK2 aptamer HTS; carboxyfluorescein RNA aptamer beads, flow cytometry quenching; stronger effect = lower value; fluorescence response vs DMSO, % at 10 µM; 360 tested, under 10 active; AID 588494;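 active means response vs DMSO under 50%, meaning signal dropped by over half, treated as fluorescence quencher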;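 further: labelled aptamer on streptavidin beads without GRK2 as a quench counter-screen; 100% = bead fluorescence of DMSO wells and lower means quenching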
* hit, by the source's call.

`CN1CCCN(S(=O)(=O)c2cccc(Cl)c2Cl)CC1` gave TLR4 MyD88 comp 9, TMEM16A inh inactive, GRK2 aptamer HTS 0, NOD2 RIPK2 PPI 6, TLR9-MyD88 inh 5 and TMEM16A act inactive.
`Cc1nc(C(F)(F)F)ccc1C(=O)N1CCC1(C)C(=O)NS(=O)(=O)c1ccc(C#N)cc1` (stereo unspecified) gave NOD2 RIPK2 PPI -13.
Screening CS(=O)(=O)Nc1nc2n(n1)C(c1ccc(F)cc1)CC(c1ccccc1)N2 (stereo unspecified) returned TMEM16A inh inactive, GRK2 aptamer HTS 1, NOD2 RIPK2 PPI -8, TLR9-MyD88 inh 5 and TMEM16A act inactive.
For COc1ccc(Cc2c(O)nc(SC)n(C(C)=O)c2=O)cc1 the results were TLR4 MyD88 comp 1, TMEM16A inh inactive, GRK2 aptamer HTS 100*, NOD2 RIPK2 PPI -7, TLR9-MyD88 inh -3, TMEM16A act inactive, GRK2 CP1 -1 and Aptamer quench SP 103.
`CCOC(=O)c1ccc(N2C(=O)C3CCCN3C2=S)cc1` (stereo unspecified) gave GRK2 aptamer HTS 42*, NOD2 RIPK2 PPI -3, TLR9-MyD88 inh 4, TMEM16A act inactive, GRK2 confirm 2 -2 and FAM quench CP2 103.
CCCS(=O)(=O)NC(=O)C1(C)CCN(C(=O)c2ccc(C#N)cc2)C1 (stereo unspecified) was read as NOD2 RIPK2 PPI -3.
`COc1ccc(O)cc1CN1CCN(c2ncc(Cc3ccccc3)cn2)CC1` gave NOD2 RIPK2 PPI -12.
Screening CCCCCC(=O)N1CC2(CC(c3cccc(NC(=O)COc4ccc(Cl)cc4)c3)=NO2)C[C@@H]1C(N)=O (stereo partly specified) returned TMEM16A inh inactive, GRK2 aptamer HTS 4, NOD2 RIPK2 PPI -15, TLR9-MyD88 inh -5, TMEM16A act inactive, GRK2 confirm 2 -21 and FAM quench CP2 101.
For O=C(Cn1nc(CNc2ccc(Br)cc2)[n+]2c1CCCCC2)c1ccc([N+](=O)[O-])cc1 the results were TMEM16A inh inactive, GRK2 aptamer HTS 86*, NOD2 RIPK2 PPI -13, TLR9-MyD88 inh 3, TMEM16A act inactive, GRK2 CP1 -28 and Aptamer quench SP 94.
For Cc1cc(N2CCOCC2)ccc1/C=C1\NC(=O)N(CC(=O)Nc2ccc(F)cc2)C1=O the results were TLR4 MyD88 comp 9, TMEM16A inh inactive, GRK2 aptamer HTS 1, NOD2 RIPK2 PPI 9, TLR9-MyD88 inh -1 and TMEM16A act inactive.
CN(Cc1ccccc1)C(=O)COC(=O)CCC(=O)c1ccc(F)cc1 was read as GRK2 aptamer HTS 31, NOD2 RIPK2 PPI 5, TLR9-MyD88 inh -14, TMEM16A act inactive, GRK2 CP1 -4 and Aptamer quench SP 97.
Screening Cn1cc(Cc2ccc(C(=O)NCc3ccccc3)cn2)c2ccccc21 returned NOD2 RIPK2 PPI 7.
